{"source": "PubChem BioAssay", "note": "Values joined by “and” are separate entries in the source; they are usually repeats but may differ in a detail not shown here. Equal values may be shown once. A number with no mark means an inactive call. Active and inactive are the calls of the source. How the calls were made is not given here."}
{"test_system": "Aerobactin synthetase IucA (Klebsiella pneumoniae hvKP1)", "assay": "IucA enzyme inhibition, primary screen, biochemical, Spectrum library (AID 1346200);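 further: 100% = wells without compound and 0% = wells lacking enzyme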", "details": "malachite green pyrophosphate, A620, at 8 µM, hits give low values"}
{"smiles": "CCC(/C=C/[C@@H](C)[C@H]1CCC2C3CC=C4C[C@@H](O)CC[C@]4(C)C3CC[C@@]21C)C(C)C", "note": "(stereo not given in full)", "activity remaining": "101%"}
{"smiles": "NC(=O)N/N=C/c1ccc([N+](=O)[O-])o1", "activity remaining": "94.6%"}
{"smiles": "C[C@@H]1CC[C@@]2(OC1)O[C@H]1CC3C4CC[C@H]5C[C@@H](O)CC[C@]5(C)C4CC[C@]3(C)[C@H]1[C@@H]2C", "note": "(stereo not given in full)", "activity remaining": "101%"}
{"smiles": "CCCCCCCCNC(C)C(O)c1ccc(SC(C)C)cc1", "note": "(stereo not given)", "activity remaining": "114%"}
{"smiles": "CCCCOc1ccc(OCCCN2CCOCC2)cc1", "activity remaining": "104%"}
{"smiles": "COc1cc(-c2coc3cc(OCc4ccccc4)c(OC)c(O)c3c2=O)cc(O)c1OC", "activity remaining": "122%"}
{"smiles": "CCCc1ncc(C[n+]2ccccc2C)c(N)n1", "activity remaining": "111%"}
{"smiles": "OCC(O)C(O)C(O)CO", "note": "(stereo not given)", "activity remaining": "112% and 92.5%"}
{"smiles": "O=C(O)[C@@H](S)[C@@H](S)C(=O)O", "activity remaining": "49.3% (active)"}
{"smiles": "CCOc1ccc(C(=O)c2ccc(OC)c(O)c2O)cc1", "activity remaining": "109%"}
{"smiles": "CCN1CCCC(OC(=O)C(c2ccccc2)c2ccccc2)C1", "note": "(stereo not given)", "activity remaining": "110%"}
{"smiles": "C=CCCCCCCCCCCCC(O)CC(O)CO", "note": "(stereo not given) (tested in a mixture with another compound)", "activity remaining": "85.4%"}
{"smiles": "O=C(O)CCNC(=O)c1ccccc1", "activity remaining": "103%"}
{"smiles": "O=C(O)CCCCCCCCCCCCC1C=CCC1", "note": "(stereo not given)", "activity remaining": "118%"}
{"smiles": "COc1cc(C/C=C/c2ccccc2)c(OC)cc1O", "activity remaining": "113%"}
{"smiles": "CC(=O)Nc1cccc(O)c1", "activity remaining": "120%"}
{"smiles": "C[N+]1(C)CCCC(OC(=O)C(O)(c2ccccc2)c2ccccc2)C1", "note": "(stereo not given)", "activity remaining": "111%"}
{"smiles": "O=C(Nc1ccccc1)Nc1ccccc1", "activity remaining": "103%"}
{"smiles": "Oc1c(Br)cc(Br)c2cccnc12", "activity remaining": "113%"}
{"smiles": "O=C(/C=C/c1ccc(O)c(O)c1)OC(Cc1ccc(O)c(O)c1)C(=O)O", "note": "(stereo not given)", "activity remaining": "116%"}
{"smiles": "COC(=O)C[C@H]1C(C)(C)C2(O)OC34CC2C(=O)[C@]1(C)C3CC[C@]1(C)C4=CC(=O)O[C@H]1c1ccoc1", "note": "(stereo not given in full)", "activity remaining": "105%"}
{"smiles": "Nc1c2ccccc2nc2ccccc12", "note": "(tested in a mixture with another compound)", "activity remaining": "112%"}
{"smiles": "N[C@@H](C(=O)O)[C@@H](O)[C@H](O)[C@H](O)CO", "activity remaining": "120%"}
{"smiles": "COc1c(O)cc2oc3cc(O)c(CC=C(C)C)c(O)c3c(=O)c2c1CC=C(C)C", "activity remaining": "93%"}
{"smiles": "CC1(C)C(=O)C=C[C@@]2(C)C1CC(=O)[C@]1(C)C2CC[C@@]2(C)[C@H](c3ccoc3)OC(=O)[C@H]3O[C@]321", "note": "(stereo not given in full)", "activity remaining": "116%"}
{"smiles": "O=C1CC(c2ccc(O)cc2)Oc2ccccc21", "note": "(stereo not given)", "activity remaining": "92%"}
{"smiles": "Cc1cc(=O)c2c(O)c(C)c(O)cc2o1", "activity remaining": "108%"}
{"smiles": "Oc1ccc([C@H]2Oc3cc(O)cc(O)c3C[C@H]2O)cc1", "activity remaining": "113%"}
{"smiles": "C[C@]12CCC3c4ccc(OS(=O)(=O)O)cc4CCC3C1CC[C@H]2O", "note": "(stereo not given in full)", "activity remaining": "102%"}
{"smiles": "CC(C)=CCCC1(C)C=Cc2c(O)c3c(c(CC=C(C)C)c2O1)OC12C(=CCCC1C(C)(C)O[C@@]2(C/C=C(\\C)C(=O)O)C(=O)O)C3=O", "note": "(stereo not given in full)", "activity remaining": "116%"}
{"smiles": "COc1ccc(-c2coc3cc(O)ccc3c2=O)c(O)c1O", "activity remaining": "114%"}
{"smiles": "CC(C)(C)CC(C)(C)c1ccc(O)c(Cc2ccc(Cl)cc2Cl)c1", "activity remaining": "110%"}
{"smiles": "Cc1cc(O)c(C=O)c2c1C(=O)Oc1c(C)c(O)c3c(c1O2)C(O)OC3=O", "note": "(stereo not given)", "activity remaining": "113%"}
{"smiles": "CN(C)/N=N/c1nc[nH]c1C(N)=O", "activity remaining": "107%"}
{"smiles": "COC(=O)[C@]1(C)CCC[C@]2(C)c3ccc(C(C)C)cc3C(=O)CC12", "note": "(stereo not given in full)", "activity remaining": "89.3%"}
{"smiles": "COc1cc(OC)c(-c2c(OC)cc(OC)cc2OC)c(OC)c1", "activity remaining": "106%"}
{"smiles": "CC1(C)O[C@H]2[C@H](O)C[C@](O)(C(N)=O)C[C@H]2O1", "activity remaining": "109%"}
{"smiles": "CC1CCC(NC(=O)N(CCCl)N=O)CC1", "note": "(stereo not given)", "activity remaining": "106%"}
{"smiles": "CC1O[C@@H](Oc2c(-c3ccc(O)c(O)c3)oc3cc(O)cc(O)c3c2=O)[C@H](O)[C@H](O)[C@H]1O", "note": "(stereo not given in full)", "activity remaining": "111%"}
{"smiles": "CC1(C)O[C@@H]2CC3C4CCC5=CC(=O)C=C[C@]5(C)[C@@]4(F)[C@@H](O)C[C@]3(C)[C@]2(C(=O)CO)O1", "note": "(stereo not given in full)", "activity remaining": "116%"}
